High-throughput results: PubChem, National Center for Advancing Translational Sciences (NCATS)
HT1080 IDH1KD tx = HT-1080 IDH1 knockdown cell toxicity (counter line). HT-1080 IDH1 knockdown viability, ATP luminescence, 48 h. Potency, µM (series often up to 46.1 µM), for the others: at the top dose activity, negative = toxicity, usual class: cytotoxic. actives 2% (n = 360,000);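 also: 0% = DMSO wells and -100% = cell-free medium wells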
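Luminescent ATP read-out (CellTiter-Glo, 10 min at room temperature) after 48 h compound exposure at 37 °C gave viability of IDH1-knockdown HT-1080 cells. Activity was normalised to DMSO and cell-free wells, then fitted as concentration-response curves.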
MCF10A rerep = DNA re-replication induction in MCF 10a cells | actives 2.9% (n = 350,000) | Potency, µM (doses to about 46.1 µM), for the others: at the top dose activity, positive = re-replication, most hits filed as activators | AID 624296 | MCF 10A DNA re-replication, Hoechst nuclear intensity, 48 h; also: % of control where 0% means no effect; nearly all actives have a fitted effect of over 50% in size
SW480 rerep = DNA re-replication induction in SW480 cells; SW480 DNA re-replication, Hoechst DNA content imaging, 48 h; Potency, µM (titrated, usually from 46.1 µM), inactives show top-dose re-replication activation, actives largely listed as activators; actives 1.8% (n = 340,000); AID 624297; also: % of control where 0% means no effect; nearly all actives have a fitted effect of over 55% in size
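DNA re-replication was detected as more nuclei of elevated Hoechst intensity after 48 hr exposure to compound (23 nL pinned per well of 250 cells).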
KB-3-1 cytotox = KB-3-1 parental cell cytotoxicity; actives 1.4% (n = 400,000); Potency, µM (series often up to 46.1 µM), actives largely listed as cytotoxic; KB-3-1 viability, CellTiter-Glo ATP luminescence, 72 h; AID 1347075; also: % is scaled to controls: 0 for no effect and ±100 for the full control effect; nearly all actives have a fitted effect of over 60% in size
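Cytotoxicity in the drug-sensitive parental line KB-3-1 was scored as loss of CellTiter-Glo luminescence following 72 h incubation with compound. Values come from curve fitting of normalized concentration-response data.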
HT1080-NT tox = kills 2HG-producing HT-1080-NT fibrosarcoma cells | actives 1.6% (n = 360,000) | HT-1080-NT fibrosarcoma viability, CellTiter-Glo ATP luminescence, 48 h | AID 686970 | Potency, µM (series often up to 46.1 µM), for the others: top-dose activity, negative = less viability, usual class: cytotoxic;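 also: NT is the 2HG producing partner of a matched IDH1 knockdown line; 0% = DMSO-treated cells and -100% = media-only wells without cells; nearly all actives have a fitted effect of over 55% in size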
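Luminescent CellTiter-Glo readout after 48 hours of compound exposure at 37 degrees C defined viability of HT-1080-NT cells. Activity was normalized to DMSO wells and cell-free media wells; concentration-response curves were fitted and assigned curve classes.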
KB-V1 MDR tox = KB-V1 MDR subline cytotoxicity | KB-V1 MDR cells viability, CellTiter-Glo, 72 h | Potency, µM (doses to about 46.1 µM), hits mostly cytotoxic | actives 3.4% (n = 400,000) | AID 1347076; also: % is scaled to controls: 0 for no effect and ±100 for the full control effect; nearly all actives have a fitted effect of over 60% in size
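In this primary screen, KB-V1 cells overexpressing P-gp are incubated with library compounds (lowest to highest concentration) for 72 h at 37 degrees C before a luminescent ATP viability read.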
Numbers without * were called inactive; i = inactive; ? = inconclusive; nt = not tested or not shown; ! = not active in a repeat; [ ] = dose if it differs, or a comment. Shown are actives, neighbours in structure and some others; about 8% of the full set was active somewhere. Calls follow the shape of the dose curve; as a rule, active = well fitted curve in the direction sought with a large enough effect; inconclusive = small, poorly fitted or top-dose-only effect, or another doubt; inactive = no such curve, though single readings can be large; an effect the other way counts as inactive or inconclusive. Potency is read from the fitted curve at half-maximal effect.

SMILES	HT1080 IDH1KD tx	MCF10A rerep	SW480 rerep	KB-3-1 cytotox	HT1080-NT tox	KB-V1 MDR tox
COc1ccc(C2=Nn3c(nnc3-c3ccccc3OC)SC2)cc1OC1CCOC1 (configuration not stated)	nt	1.3µM*	1µM*	0.65µM*	nt	3.3µM*
Cc1nn(Cc2ccc(Cl)cc2)c(C)c1NC(=O)Cn1nc([N+](=O)[O-])c(Cl)c1C	-25%	?	7%	?	?	i
CCCCCCC[n+]1ccc(C)c2ccccc21	nt	nt	nt	0.58µM*	nt	i
CCN1CCC(O)(/C=C/c2ccc(C(C)C)cc2)C(C(=O)/C=C/c2ccc(C(C)C)cc2)C1 (configuration not stated)	21µM*	12µM*	?	?	?	?
Cc1nnc(N2CCOCC2)c2nn(-c3cccc(Cl)c3)c(C)c12	1%	-1%	-6%	i	-3%	3.7µM*
O=S1(=O)CCO[C@H]2CCCC[C@@H]2N1Cc1ccc(Cl)cc1	nt	nt	nt	i	nt	?
Cc1nn(-c2ccccc2)c2sc(C(=O)NC3CC3)cc12	-27%	12µM*	2%	i	-23%	i
Cc1ccc(S(=O)(=O)N(CCC(=O)NCC(c2ccccc2)N(C)C)c2ccccc2)cc1 (configuration not stated)	13%	2%	0%	i	-10%	10µM*
O=C(NC(=S)Nc1ccccc1Cl)C1CC1	-6%	12%	4%	i	14%	i
O=C(NCc1ccccc1)c1ccc(Cn2cc(C(F)(F)F)ccc2=O)cc1	2%	4%	-10%	i	2%	13µM*
N#CCN1C(=O)C2CCCN2c2ccc(S(=O)(=O)N3CCOCC3)cc21 (configuration not stated)	9%	-13%	-1%	i	11%	i
CCOC(=O)c1c(C)[nH]c(C)c1C(=O)CSc1nnnn1-c1ccccc1	-6%	17%	8%	i	-7%	?
CC(C)c1ccc(NC(=O)Nc2nc(C(N)C(C)C)cs2)cc1 (configuration not stated)	?	nt	nt	?	21µM*	?
CC(NC(=O)COC(=O)c1cc(=O)c2ccccc2o1)c1ccccc1 (configuration not stated)	-3%	0%	-2%	i	1%	i
O=C(NC1CCCCC1)C1Cc2ccccc2CN1S(=O)(=O)c1ccc(F)cc1 (configuration not stated)	-10%	?	?	i	2%	?
CC(=O)NN1C(=O)c2ccccc2NC1c1ccc([N+](=O)[O-])o1 (configuration not stated)	-14%	15%	23µM*	?	-18%	i
COc1ccc(OC)c(COC(=O)c2cc([N+](=O)[O-])ccc2N2CCOCC2)c1	?	?	?	5.2µM*	?	?
COc1ccc(-c2cc(-c3ccc(OC)c(OC)c3)n[nH]2)c(O)c1	?	?	1%	?	-5%	2.6µM*
O=C(N/N=C/c1ccccn1)c1ccc([N+](=O)[O-])cc1Cl	-19%	-2%	-4%	i	-30%	i
CCC(C)Sc1cc(-c2nc3ccc(Cl)cn3c2NC2CCCCC2)ccc1OC (configuration not stated)	2%	?	?	?	-9%	10µM*!
CCC(C)(C)n1nnnc1C(C(C)C)N(Cc1ccco1)Cc1cc2cc3c(cc2[nH]c1=O)OCO3 (configuration not stated)	-28%	?	?	?	-2%	15µM*
CCN(CC)CCNC(=O)c1ccc(NC(=O)c2ccc(Cl)c(S(=O)(=O)N3CCCCCC3)c2)cc1	21µM*	?	?	?	?	i
COc1ccc(Nc2nnc(SCC(=O)/C=C3/N(C)c4ccccc4C3(C)C)s2)cc1	?	?	0%	?	-15%	2.6µM*
COc1ccc(Cl)cc1NC(=O)C1COc2ccccc2O1 (configuration not stated)	5%	-2%	1%	i	3%	i
Nc1nc2ccccc2n1C(=O)c1cccs1	-14%	2%	3%	i	?	?
SMILES	HT1080 IDH1KD tx	MCF10A rerep	SW480 rerep	KB-3-1 cytotox	HT1080-NT tox	KB-V1 MDR tox
CC1CN(c2ccc([N+](=O)[O-])c(NCCOc3ccccc3)c2)CCN1 (configuration not stated)	16µM*	22%	16%	i	15µM*	?
Cc1ccc(C)c(NC(=O)Cn2c(=O)n(CC3CCCO3)c(=O)c3ccccc32)c1 (configuration not stated)	nt	nt	nt	i	nt	i
CCOC(=O)c1sc(NC(=O)CCc2ccccc2)nc1C	-6%	20%	5.8µM*	?	-17%	i
CCOC(=O)c1c(C)c(-c2ccccc2)n(CC(=O)NCCCN(CC)CC)c1C	-1%	9%	?	i	-9%	i
Cc1ccc(NC(=O)CNCc2ccc(Cl)cc2Cl)cc1S(=O)(=O)N(C)C	-10%	23%	5%	?	-8%	13µM*
COc1ccc(CN2CCC(N(CCc3ccccc3)Cc3ccccc3)CC2)c(OC)c1	?	15µM*	?	?	?	13µM*
COc1ccc(-n2c(C)nn(C)c2=O)cc1	17%	-1%	10%	i	2%	i
COc1ccc(NC(=O)C(=O)NCC2CCCN2S(=O)(=O)c2cccs2)cc1 (configuration not stated)	?	6.5µM*	2.6µM*	?	?	?
COc1ccccc1C(=O)/C=C/c1ccc(N2CCCCC2)c([N+](=O)[O-])c1	?	6.5µM*	18µM*	?	?	10µM*
CCCCNC(=O)C(=O)Nc1ccc2c(c1)N(S(=O)(=O)c1cccs1)CCC2	8.2µM*	nt	nt	2.1µM*	?	2.3µM*
O=[N+]([O-])c1ccc2c(c1N1CCCCC1)=NC1(CCCCC1)[N+]=2[O-]	-5%	?	?	i	-9%	i
CC(=O)c1sc(NC(=O)CCS(=O)(=O)c2ccc(Cl)cc2)nc1C	0%	7.3µM*	?	i	3%	i
CCOc1ccccc1N1CCN(C(=O)c2ccccc2)CC1	8%	-1%	-8%	i	7%	i
COc1cccc(CN2C(=O)C3(SCC(=O)N3c3ccc(C(C)C)cc3)c3ccccc32)c1 (configuration not stated)	nt	nt	nt	?	nt	18µM*
CSCC[C@H](NC(=O)OC(C)(C)C)C(=O)N1CCC(C(=O)NCC(=O)Nc2ccc(C)cc2)CC1	11%	-1%	10%	i	-6%	i
Cc1ccc(S(=O)(=O)N2CCCc3cc(NC(=O)c4cccc(Cl)c4)ccc32)cc1	nt	nt	nt	i	nt	i
CC(C)C[C@@H](CN1CCC[C@@H]1CN1C(=S)NC[C@@H]1Cc1ccc(O)cc1)N1C[C@H](Cc2ccc(O)cc2)N(CCc2ccccc2)C1=S	?	nt	nt	i	26µM*	?
